Measurements reported in the OligoGym collection.

These sequences were tested against GALNT12 (assay: pooled miR-30 sensor sort-seq; sequence = guide strand). Details: shRNA.

Compared with TCGATCACATCAATCACCGGGC, TATCACTGTAGTCATCTACAAG is lower in sensor-assay potency score (higher = more potent): -0.0357 for the first, -1.3 for the second.

Going from TGAACTTCTGATTCTCTGGGGC to TTCTTCTAGCAGGATATCCGGG, the sensor-assay potency score (higher = more potent) falls from 0.682 to -0.589.

First: TCTTCTAGCAGGATATCCGGGG
Second: TTACACTGGAGCTTGTCCCGGA
The sensor-assay potency score (higher = more potent) of the first is lower: -0.323 for the first, 0.473 for the second.

Compared with TTACTCACAGCAAACAGCCCAC, TAGTCCTTTGTTCTGGAGCATC is lower in sensor-assay potency score (higher = more potent): -0.133 for the first, -1.37 for the second.

First: TTCTTCTCTTTGCACAGCGGGT
Second: TTTCTTCTCTTTGCACAGCGGG
The sensor-assay potency score (higher = more potent) of the first is lower: -1.37 for the first, -0.991 for the second.

Compared with TTCAGCTGCACGAACACTGTTG, TATAGTCAAAGCAGTAGTCTGT is higher in sensor-assay potency score (higher = more potent): -0.106 for the first, 0.11 for the second.

These sequences were tested against GALNT14 in the same assay as above. Details: shRNA.

Going from TTGGTGTTCTTTATATACGTGT to TCTTTTGGAAACAACCTCCATT, the sensor-assay potency score (higher = more potent) rises from -0.309 to -0.288.

Compared with TTCTTTTGGAAACAACCTCCAT, ATTGCTGTCGGTCATCTCCATT is lower in sensor-assay potency score (higher = more potent): -0.965 for the first, -1.29 for the second.

Compared with TTGTCGATCACGAAGAGCCCTC, TTGGAAACAACCTCCATTCTTC is higher in sensor-assay potency score (higher = more potent): -0.543 for the first, 0.406 for the second.

Compared with TATGATAGGAGTCCTGATGGGC, TTCCAGTCTGTTCTGGTCCAGG is lower in sensor-assay potency score (higher = more potent): -0.477 for the first, -1.18 for the second.

Going from TCATCTCTCAATGTAGTCCTGG to AACAGCAGCACCGTGATCCAGA, the sensor-assay potency score (higher = more potent) falls from 0.0167 to -0.665.

Going from TTTTGGTCCATTGCTGTCGGTC to TTGACGACGATTTCCTTGCCGT, the sensor-assay potency score (higher = more potent) rises from -1.13 to -0.222.

Each sequence was assayed against GALNT7 in the same assay as above. Details: shRNA.

Going from TTCATTGATTCTGAAAAGCTGA to TAATCATAACTTTTGATCCATC, the sensor-assay potency score (higher = more potent) falls from -0.364 to -1.43.

First: TAGACTCTAAGTCCACTTCTAC
Second: TAACTTTTGATCCATCAGCTCC
The sensor-assay potency score (higher = more potent) of the first is higher: -0.661 for the first, -0.72 for the second.

First: ATTGACATCTCTGTCTTCCCTC
Second: TTGACATCTCTGTCTTCCCTCA
The sensor-assay potency score (higher = more potent) of the first is higher: 0.3 for the first, -0.191 for the second.

Going from TTATTCTTCTAATAGACTCTAA to TTTAATTACACTGTGGACTGTT, the sensor-assay potency score (higher = more potent) rises from -0.0226 to 0.94.

Compared with TTAAATTTTAAAAACGTGCAGA, TTCGTGCTTGAATTAAACCTTC is lower in sensor-assay potency score (higher = more potent): -0.271 for the first, -0.485 for the second.

TTCTTTATTACTGAAATCGTCA was tested, and the sensor-assay potency score (higher = more potent) was -0.232.

The sequences below were run against GALNT9 in the same assay as above. Details: shRNA.

Compared with TTTCTCACCTCTCCGTACGTGA, TTTGGACATCTCCACCTCCAGG is lower in sensor-assay potency score (higher = more potent): -0.461 for the first, -1.41 for the second.

Sequence TTCGACATGGGGATGTTCCAGG has a sensor-assay potency score (higher = more potent) of -0.845.
